Inconclusive results are not listed. Calls of active or inactive are those of the source.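 The calls were made as follows: active = every repeat run fits a falling-signal curve with half-maximal potency within ten times top tested dose; inconclusive = runs disagree, or flat moderate drop, or poor fit; inactive = every run inactive, including signal moving upward.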
Assay: inhibition of ADP-Glo detection reagents, dose response, artefact control for CDK5 inhibitor project, biochemical, luminescence, cherry-picked samples, set 2 (AID 504546)
Details: ADP-Glo detection reagent counter screen, 5 uM ADP; series mostly up to 30 µM

Structure (SMILES)	outcome
N#Cc1cn(C2OC(CO)C(O)C2O)c2ncnc(N)c12 (stereo not drawn)	inactive
Nc1ncnc2c1ccn2[C@@H]1O[C@H](CO)[C@@H](O)[C@H]1O	inactive
NC(=O)c1c(Br)n(C2OC(CO)C(O)C2O)c2ncnc(N)c12 (stereo not drawn)	inactive
O=C1Nc2ccccc2/C1=C/c1cnc[nH]1	inactive
Nc1ccc(CC2=NCCN2)cc1	inactive
COc1cc2c(ccc3c4cc(OC)c(OC)cc4c[n+](C)c23)cc1O	inactive
N#Cc1c(Br)n(C2OC(CO)C(O)C2O)c2ncnc(N)c12 (stereo not drawn)	inactive
NC(=O)c1cn(C2OC(CO)C(O)C2O)c2ncnc(N)c12 (stereo not drawn)	inactive

From PubChem BioAssay AID504546 (Broad Institute, 2011)
